Source: PubChem BioAssay
Compounds with a hit are over-represented: about 7.3% of the library has one in this group of screens.
Rab9 promoter act – qHTS Assay for Rab9 Promoter Activators; Huh7 Rab9 promoter-luciferase reporter, luminescence, 24 h; Potency, µM (highest dose often 9.22 µM), without a hit: at the top dose activation, negative = inhibition, hits mostly activators; 2.8% of 320,000 active; AID 485297, 2010; further: % of control where 0% means no effect; nearly all actives have a fitted effect of over 60% in size
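Luminescence read-out: Huh7 cells stably expressing Rab9-luciferase, treated 24 h with compound at 37 °C, then lysed with luciferase reagent for 10 min at ambient before reading.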
SMN2 splice enh – qHTS Assay for Enhancers of SMN2 Splice Variant Expression; HEK293 SMN2-luciferase splicing reporter, luminescence, 30-36 h; Potency, µM (series often up to 46.1 µM), without a hit: top-dose activity change, positive = activation, usual class: activators; 2.8% of 210,000 active; AID 1458, 2008; further: % of control where 0% means no effect; nearly all actives have a fitted effect of over 55% in size
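HEK293 cells carry an SMN2 minigene-luciferase reporter in which exon 7 inclusion puts luciferase in frame. Cells were seeded at 2000 cells/well, attached for 10-12 hours, then exposed to compounds for 30-36 hours at 37C before ONE-Glo luminescence.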
NPC1 promoter act – qHTS Assay for NPC1 Promoter Activators; Huh7 NPC1 promoter luciferase reporter, 24 h; Potency, µM (doses to about 9.22 µM), without a hit: at the top dose activation, most hits filed as activators; 2.4% of 320,000 active; AID 485313, 2010; further: % of control where 0% means no effect; nearly all actives have a fitted effect of over 60% in size
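In 1536-well qHTS, Huh7 cells harboring an NPC1 promoter–luciferase construct received compound for 24 h; activation was quantified by luminescence following luciferase reagent addition.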
FLuc counter – qHTS profiling assay for firefly luciferase inhibitor/activator using purifed enzyme and Km concentrations of substrates (counterscreen for miR-21 project). Luciferin 4-monooxygenase (Photinus pyralis), P08659. 6.9% of 360,000 active. purified FLuc, Km substrates, luminescence inhibition. AID 588342, 2011. Potency, µM (highest dose often 57.5 µM), without a hit: top-dose activity change, negative = inhibition, actives largely listed as inhibitors;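 further: plate controls were vehicle for no effect and reference inhibitor for full effect; nearly all actives have a fitted effect of over 55% in size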
Target sequence (P08659 whole entry, looked up): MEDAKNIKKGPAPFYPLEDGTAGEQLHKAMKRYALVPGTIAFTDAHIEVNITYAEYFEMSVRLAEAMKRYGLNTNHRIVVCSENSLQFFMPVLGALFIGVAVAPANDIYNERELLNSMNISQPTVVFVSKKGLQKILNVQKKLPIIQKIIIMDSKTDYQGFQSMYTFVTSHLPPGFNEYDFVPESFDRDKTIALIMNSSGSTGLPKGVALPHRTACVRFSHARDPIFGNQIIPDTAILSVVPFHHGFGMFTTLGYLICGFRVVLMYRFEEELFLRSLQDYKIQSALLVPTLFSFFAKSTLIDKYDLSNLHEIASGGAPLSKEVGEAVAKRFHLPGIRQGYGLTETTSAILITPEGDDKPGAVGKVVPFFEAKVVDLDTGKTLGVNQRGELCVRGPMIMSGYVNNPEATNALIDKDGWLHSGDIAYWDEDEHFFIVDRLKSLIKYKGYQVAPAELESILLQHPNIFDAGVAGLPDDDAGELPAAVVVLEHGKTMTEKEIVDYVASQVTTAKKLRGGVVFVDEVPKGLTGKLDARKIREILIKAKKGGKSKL
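Purified P. pyralis luciferase (10nM final) with 10uM D-luciferin and 10uM ATP (Km levels) in 50mM Tris acetate pH 7.5, 10mM Mg acetate, 0.01% Tween-20, 0.05% BSA; qHTS 6-point titration, ~60 µM downward; luminescence read.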
ELG1 genotoxic – qHTS screen for small molecules that induce genotoxicity in human embryonic kidney (HEK293T) cells expressing luciferase-tagged ELG1 | HEK293T ELG1-luciferase reporter, luminescence, 16 h | Potency, µM (top dose mostly 46 µM), for inactives: at the top dose activity change, positive = activation, actives largely listed as activators | 1.3% of 330,000 active; further: % of control where 0% means no effect; nearly all actives have a fitted effect of over 60% in size
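Quantitative HTS format in 1536-well plates. HEK293T ELG1-luciferase reporter cells receive test compound and are incubated 16 hr at 37 °C, 5% CO2; ONE-Glo added, 30 min room temperature, then luminescence read.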
KinaseGlo FLuc – Counterscreen for Luciferase (Kinase-Glo TM) Inhibition; Luciferin 4-monooxygenase (Photuris pensylvanica), Q27757; 0.28% of 200,000 active; AID 1379, 2008; Kinase-Glo luciferase, ATP luminescence, 8 min; Potency, µM (titrated, usually from 38.3 µM), for inactives: at the highest dose activity change, negative = inhibition, most hits filed as inhibitors; further: on the % scale 0 is the no-effect control and ±100 the full control effect; nearly all actives have a fitted effect of over 60% in size
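Recombinant Kinase-Glo luciferase, 10 uM ATP (linear range), luciferin; imidazole pH 7.2 / KCl / MgCl2 / Tween / BSA buffer; 8 min RT; luminescence.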
The depositor's hits bear a star; ? = inconclusive; · = not tested or not shown; [ ] = dose if it differs, or a comment. The call rests on the fitted dose curve; in most records, active means well fitted curve in the direction sought with a large enough effect; inconclusive means small, poorly fitted or top-dose-only effect, or another doubt; inactive means no such curve, though single readings can be large; an effect the other way counts as inactive or inconclusive. Potency means the concentration at half of the fitted maximal effect.

SMILES | Rab9 promoter act | SMN2 splice enh | NPC1 promoter act | FLuc counter | ELG1 genotoxic | KinaseGlo FLuc
Cc1ccc(/C=C/c2nc3ccccc3[nH]2)o1 | 0.447µM* | 3.98µM* | 0.708µM* | 0.849µM* | ? | 12.6µM*
NNC(=O)c1ccc(Cn2cc(Cl)cn2)cc1 | -3.5% | -3.4% | -0.2% | -0.1% | 0.4% | -2.6%
COc1cc(OC)c(C(=O)Nc2ccc3ccccc3c2)cc1OC | 2.51µM* | · | ? | 4.78µM* | ? | ·
CC(Sc1nc2ccccc2o1)C(=O)O (configuration not stated) | 3.8% | -19.1% | -3.3% | 15.1µM* | ? | -25.4%
COc1cc(OC)c(N(C)C(=O)C2CCCN(c3ncnc4c3nc3n4CCCCC3)C2)cc1Cl (configuration not stated) | · | · | · | -7.8% | · | ·
O=C(CCC(=O)N1CC2CCCN2c2ccccc21)NCc1ccccc1 (configuration not stated) | · | · | · | -8.3% | · | ·
Cc1ccc(CNC(=O)c2nc(SCc3ccc(F)cc3)ncc2Cl)cc1 | · | 2.5% | · | -7.4% | · | ·
COc1cccc(Cn2c(=O)n(-c3ccccc3C)c(=O)c3c2c2cc(C)ccc2n3C)c1 | · | · | · | -1.7% | · | ·
COc1ccc(C(=O)Nc2cccc(/C(C)=N\NC(=O)c3ccoc3C)c2)cc1OC | 16.0% | · | 12.1% | 16.9µM* | -10.9% | ·
CCN1CCN(CC(=O)Nc2nc3ccc(C)cc3s2)CC1 | 4.2% | · | 2.8% | 1.3% | 0.4% | ·
CCOc1ccc(NC(=O)Nc2ccc3snnc3c2)cc1 | · | 13.3% | · | -3.2% | · | ·
CN(C)c1ccc(/C=N/NC(=S)NCc2ccco2)cc1 | -2.0% | -2.8% | 10.4% | ? | 7.1% | 0.0%
COc1ccc(NC(=O)c2ccccc2)cc1 | 1.78µM* | · | 3.55µM* | ? | ? | ·
CC(=O)Nc1ccc2nc(-c3cccn3C)[nH]c2c1 | ? | · | 27.4% | ? | ? | ·
COc1ccc(-c2nn(-c3ccccc3)cc2C#N)cc1 | 3.55µM* | -1.7% | ? | 5.36µM* | ? | 2.3%
COc1ccccc1N1CCN(C(=O)c2ccc(-c3nc4ccccc4s3)o2)CC1 | 24.4% | · | -3.5% | 13.5µM* | -6.5% | ·
Oc1cccc(Nc2nc(O)c(/C=C3\C=Nc4ccccc43)s2)c1 | 6.8% | · | 3.0% | 21.3µM* | ? | ·
c1ccc(CSc2nnc(Cc3ccccn3)o2)cc1 | ? | -0.8% | ? | ? | 2.3% | -4.0%
Cc1ccc(C(=O)CCC2CCCC2=O)cc1 (configuration not stated) | ? | ? | 3.98µM* | 12µM* | ? | -2.3%
Cc1cccnc1NC(=O)Nc1cccs1 | 10.9% | 12.9% | 14.5% | 12µM* | 16.8% | -3.7%
Cc1cc(C(=O)OCc2nnc(-c3ccccc3)o2)c(C)n1-c1ccccc1 | -3.2% | -55.0% | -1.7% | ? | -21.2% | -3.7%
COc1ccc(OC)c(NC(=O)c2cc3sccc3n2C)c1 | 19.6% | -1.4% | 18.5% | 12µM* | 1.2% | -2.3%
CCN(C(=O)Cn1cc(S(=O)(=O)Cc2ccccc2Cl)c2ccccc21)c1ccccc1 | · | · | · | -2.2% | · | ·
CS(=O)(=O)Nc1ccc(-c2nc3ccccc3s2)cc1 | · | · | · | 1.07µM* | · | ·
CCN(C(=O)c1nn(C)c2c1CSc1ccccc1-2)c1cccc(C)c1 | · | · | · | 1.8% | · | ·
Clc1nc2c(-c3ccccc3)nnn2c2ccccc12 | -1.2% | · | 0.1% | 1.51µM* | -10.3% | ·
CS(=O)(=O)c1ccc(-c2csc(N3CCC(C(N)=O)CC3)n2)cc1 | · | · | · | -8.8% | · | ·
CCOC(=O)N1CCN(c2nc(-c3ccc(F)cc3)cs2)CC1 | -1.7% | ? | -2.5% | 19µM* | ? | 0.3%
